D2 PAM-1: Beta-Arrestin HTS for Positive Allosteric Modulators of the Human D2 Dopamine Receptor: Potentiators; DiscoveRx D2 beta-arrestin cells, luminescence, 90 min; 100% = 57 uM dopamine signal; potentiation, % (test concentration not listed); 360,000 compounds, 0.23% hits; AID 624464, 2012; in the data active = potentiation above about 50%; inconclusive = mostly about 30% to 49%
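PathHunter D2 cells, attached overnight at 37 deg C, received compound in DMSO plus dopamine at EC20 (50 nM final) for 90 min at 37 deg C. Beta-arrestin recruitment was read as luminescence after 1 h with detection reagent at ambient temperature.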
D2 ag-1: HTS Assay for Allosteric Agonists of the Human D2 Dopamine Receptor: Primary Screen for Agonists; D(2) dopamine receptor (Homo sapiens), P14416; HEK293 T-REx D2 cells, calcium flux agonist mode; activation, % at 2 µM; 340,000 compounds, 0.53% hits; AID 485358, 2010;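 active = activation over 3 SD above normal in the single-dose calcium agonist read, cut at about 30% in these data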; note: 0% is about no effect
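Agonism scored from kinetic calcium signal (1 read/sec, 180 s) following compound pin transfer, after a 10 s baseline. Cells: HEK293 Trex line expressing inducible D2 receptor coupled to calcium, dye-loaded after overnight culture at 30 C.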
D2 PAM-2: HTS Assay for Positive Allosteric Modulators of the Human D2 Dopamine Receptor: Primary Screen for Potentiators | HEK293 T-REx D2, calcium flux, EC20 dopamine potentiation | potentiation, % at 10 µM | 340,000 compounds, 0.34% hits;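 active = potentiation over 3 SD above the plate norm, cut at about 30% in these data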; note: 0% is about no effect
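Cells plated with tetracycline inducer and held overnight at 30 C; calcium dye loaded 30–90 min at room temperature; baseline taken, compound added and read 180 s; EC20 dopamine then added and read 180 s.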
D2 antag: HTS Assay for Allosteric Antagonists of the Human D2 Dopamine Receptor: Primary Screen for Antagonists. HEK293 TREx D2 cells, calcium flux, dopamine EC80. inhibition, % at 10 µM. 340,000 compounds, 2% hits. D(2) dopamine receptor (Homo sapiens), P14416. AID 485344, 2010; in the data active = inhibition above about 30%; inactive = below that, where a call was filed; note: 0% is about no effect
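Calcium flux kinetic readout in an inducible HEK293 TREx D2 line plated overnight at 30 C. After 180 s compound exposure, an EC80 dopamine challenge follows with another 180 s kinetic read to detect antagonism.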
D2 ag-2: Beta-Arrestin HTS for Positive Allosteric Modulators of the Human D2 Dopamine Receptor: Agonists. D(2) dopamine receptor (Homo sapiens), P14416. activation, % (test concentration not listed). DiscoveRx PathHunter D2 beta-arrestin, luminescence, 90 min; 100% = 57 uM dopamine signal. 360,000 compounds, 0.084% hits; in the data active = activation above about 40%; inconclusive = between about 15% and that limit
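Agonist mode: compounds alone added to overnight-plated D2 PathHunter cells for 90 min at 37 C, with 57 uM final dopamine (EC100) defining full response. Beta-arrestin recruitment detected by chemiluminescent reagent, read after 1 h at ambient temperature.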
D3 ag: qHTS of D3 Dopamine Receptor Agonist: D3 Dopamine Receptor B-arrestin Agonist Confirmatory Assay; shares compounds with D2 ag-1; DiscoveRx D3 beta-arrestin cells, luminescence, 90 min; Potency, µM (series often up to 76.9 µM), for the others: top-dose activation, usual class: activators; 2,300 compounds, 4% hits;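 note: potency is the fitted concentration of half-maximal effect; 100% = dopamine control response; nearly all actives have a fitted effect of over 70% in size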
Target sequence (P35462 whole entry, looked up): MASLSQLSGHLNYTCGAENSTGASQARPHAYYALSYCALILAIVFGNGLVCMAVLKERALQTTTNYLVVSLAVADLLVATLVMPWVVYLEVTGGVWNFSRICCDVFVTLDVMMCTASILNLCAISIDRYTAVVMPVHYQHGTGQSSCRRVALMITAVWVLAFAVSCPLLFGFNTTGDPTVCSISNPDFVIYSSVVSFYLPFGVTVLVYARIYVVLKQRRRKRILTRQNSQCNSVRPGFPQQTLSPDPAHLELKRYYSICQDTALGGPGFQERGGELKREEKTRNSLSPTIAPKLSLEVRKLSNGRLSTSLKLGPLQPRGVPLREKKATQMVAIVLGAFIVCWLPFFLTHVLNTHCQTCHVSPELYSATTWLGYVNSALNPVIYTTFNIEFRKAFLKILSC
D2 ag-3: qHTS of D3 Dopamine Receptor Agonist: D2 Dopamine Receptor B-arrestin Agonist Counterscreen | shares compounds with D2 ag-1 | DiscoveRx PathHunter D2 beta-arrestin, luminescence, 90 min; response scale: percent relative to full dopamine signal | Potency, µM (top dose mostly 76.9 µM), for inactives: top-dose activation, most hits filed as activators | 2,300 compounds, 5.9% hits; note: potency is the fitted concentration of half-maximal effect; % of control where 0% means no effect; nearly all actives have a fitted effect of over 70% in size
Numbers without * were called inactive; ? = inconclusive; nt = not tested or not shown. A selection: hits, their analogues and other compounds. The true share with any hit is near 2.4%. Unless noted, calls come from the whole dose curve; as a rule, active = well fitted activation curve with a large enough effect; inconclusive = small, poorly fitted or top-dose-only effect; inactive = flat fitted curve, though single readings scatter.

SMILES	D2 PAM-1	D2 ag-1	D2 PAM-2	D2 antag	D2 ag-2	D3 ag	D2 ag-3
CCCCNc1ccc(C(CC(N)=O)NC(=O)Cc2cccc3ccccc23)cc1[N+](=O)[O-] (stereo not given)	-0.6	0.7	-4.6	-0.8	-1.2	nt	nt
Cc1ccc(NC(=O)c2ccc(OCc3c(C)noc3C)cc2)cc1	nt	0.0	-4.8	-0.6	nt	nt	nt
COc1ccccc1N1CCN(C(=O)c2cnc(N3CCOCC3)c3ccccc23)CC1	nt	1.4	-8.5	nt	nt	nt	nt
O=C(COc1ccc(Br)cc1)NNC(=O)c1ccc(-n2cncn2)c([N+](=O)[O-])c1	4.9	0.1	2.4	17.7	-3.4	29.4%	2.2%
CC(=O)c1cccc(OCC(O)CNCCOc2ccc(C)cc2)c1 (stereo not given)	-7.2	52.8*	-22.8	42.5*	11.6	-1.7%	5.3%
CC(C)n1ncc2c(C(=O)N3CCN(Cc4ccc(Br)s4)CC3)cc(C3CC3)nc21	5.6	64.4*	-22.5	70.3*	?	23.8%	?
Cc1c(CN2CCCCC2)c(O)n(CCCO)c(=O)c1C#N	10.4	2.0	5.8	8.5	3.8	nt	nt
CCn1cc(CNC(=O)c2cc(-c3ccc(C)cc3)nc3ccc(Br)cc23)c(C)n1	nt	0.1	2.9	nt	nt	nt	nt
c1ccc2sc(SCSc3nc4ccccc4s3)nc2c1	0.2	31.7*	-25.5	12.4	-3.7	-6.9%	?
Cc1ccc(S(=O)(=O)CC(=O)c2ccc([N+](=O)[O-])cc2)cc1	0.3	0.8	-2.8	10.5	1.4	nt	nt
Cc1ccc2[nH]c(CSc3nnc(NC(=O)COc4ccc(F)cc4)s3)cc(=O)c2c1	nt	nt	-0.9	nt	nt	nt	nt
O=C(CCSCc1ccccc1Cl)N1CCN(c2ccc(F)cc2)CC1	nt	nt	-11.8	nt	nt	nt	nt
O=C(NCCN1CCN(c2ccccc2)CC1)C1CCN(S(=O)(=O)c2cccs2)CC1	-5.5	nt	nt	nt	?	?	?
COc1cccc2sc(N3CCN(C(=O)c4ccc([N+](=O)[O-])o4)CC3)nc12	21.2	0.5	-7.5	-1.7	10.1	nt	nt
Cc1cccc(N2CCN(Cc3nc(CC4CC4)no3)CC2)n1	-3.6	29.7	-10.1	-33.5	1.9	-5.2%	-4.5%
COC(=O)c1ccccc1NC(=O)c1sc2nc(C)cc(C)c2c1NC(=O)c1ccccc1Cl	nt	0.3	19.6	nt	nt	nt	nt
CC(=NCCc1ccccc1)C1=C(O)CCC1=O	-2.2	42.4*	-14.7	22.6	3.4	-7.3%	-3.1%
COc1cccc(NS(=O)(=O)c2ccc3c(c2)n(C)c(=O)n3C)c1	nt	0.0	2.9	nt	nt	nt	nt
COC(=O)c1ccc(Cn2c(SCc3ccc(F)cc3)nc3ccncc32)cc1	nt	-0.5	5.4	nt	nt	nt	nt
O=C(CCN1CCN(c2ccccc2)CC1)Nc1nccs1	-27.8	70.5*	-30.5	92.6*	14.2	25.0%	15.5%
COc1cccc(N2CC(=O)N(NC(=O)CSc3nc(C)cc(C)c3C#N)CC2=O)c1	-2.2	43.3*	-12.5	18.9	-4.2	-11.6%	-3.3%
O=C(CCc1nnc2n(Cc3ccc(Cl)cc3)c(=O)c3ccccc3n12)N1CCN(c2ccccn2)CC1	-5.4	-0.5	-2.4	-19.1	4.6	nt	nt
COc1cc(-c2nnc(-c3cc(OC)c(OC)c(OC)c3)o2)cc(OC)c1OC	2.1	nt	-3.9	8.4	0.2	nt	nt
COc1ccccc1N1CCN(CC(O)COc2ccc(S(=O)(=O)N3CCOCC3)cc2)CC1 (stereo not given)	-19.2	71.3*	-16.9	92.3*	?	-6.4%	?
Cc1cc(C)cc(N2CCn3c2nc2c3c(=O)n(Cc3ccc(Cl)cc3)c(=O)n2C)c1	nt	1.2	-2.9	nt	nt	nt	nt
SMILES	D2 PAM-1	D2 ag-1	D2 PAM-2	D2 antag	D2 ag-2	D3 ag	D2 ag-3
CCCCOc1ccc(-c2nnn(CC(=O)c3c[nH]c4ccccc34)n2)cc1	11.0	56.0*	-3.2	9.5	3.5	2.8%	-3.3%
O=C(NCCCN1CCN(c2ccccc2F)CC1)C1CCC(=O)N1C1CCCC1 (stereo not given)	-4.5	72.2*	-17.0	66.4*	4.2	8.8%	?
Cc1ccccc1Cn1c(SCc2ccc(C(=O)NC3CCCCC3)cc2)nc2ccncc21	nt	0.1	-6.0	nt	nt	nt	nt
COC(=O)c1c(NC(=O)C2c3ccccc3Oc3ccccc32)sc2c1CCC(C(C)(C)C)C2 (stereo not given)	nt	1.0	8.2	nt	nt	nt	nt
CCCOc1ccc(C(=O)Nc2ccc(NC(=O)c3ccccc3)c(C)c2)cc1	nt	-0.2	-0.6	nt	nt	nt	nt
COc1ccccc1Cn1c(SCC(=O)C(C)(C)C)nc2ccccc2c1=O	nt	1.7	2.9	nt	nt	nt	nt
COc1ccc(-n2c(C)c(C(C)=O)c3cc(OC(C)=O)ccc32)cc1	7.4	-0.1	-3.3	-4.8	1.3	nt	nt
CCOC(=O)c1c(C)c(-c2ccccc2)n(CC(=O)NCCc2ccc(C)cc2)c1C	nt	nt	14.4	nt	nt	nt	nt
CC1=C(C(=O)Nc2cccnc2)C(c2ccccc2)n2nc(-c3ccc(O)cc3)nc2N1 (stereo not given)	nt	1.6	nt	nt	nt	nt	nt
CC(C)(C)NCC(O)COc1ccccc1C(C)(C)C (stereo not given)	-9.6	0.6	-3.7	3.9	-1.7	nt	nt
OCCN1CCN(c2nc(NCc3ccco3)c3ccccc3n2)CC1	-16.1	-0.3	-25.2	27.5	-2.0	nt	nt
COc1ccccc1C(=O)Nc1ccnn1C1CCN(CCCc2ccccc2)CC1	-29.3	23.7	-10.3	32.8*	1.8	-7.5%	10.6%
Cc1ccc2cccc(NC(=O)COc3ccccc3Cl)c2n1	nt	0.2	5.6	nt	nt	nt	nt
COc1ccc(C(C)C)cc1S(=O)(=O)NCc1ccccn1	-0.3	0.1	6.2	-11.7	-4.2	nt	nt
CCOC(=O)c1cc(-c2ccc(F)cc2)n(CCC(=O)NCCc2ccc(C)cc2)c1C	nt	0.2	-3.5	nt	nt	nt	nt
